36 molecules from article PMC5540273 (PLoS ONE, 2017) can be followed below.
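Note: KINOMEscan kinase panel screen.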

This assay relates to CDKL1. As to conditions: concentration: 1 μM, replicates: in singlicate; n = 1.
With `COc1ccc(Nc2nccc(N3CCC(NC(=O)c4cc5ccccc5s4)C3)n2)cc1` (stereo not drawn) [GSK1379738], the “%Inh” value was determined as 8%.

For the molecule `Cc1ccc(-c2nc(Nc3ccncc3)c3ccccc3n2)s1` [GSK189015], the “%Inh” value was 0%.

Turning to `Cn1cncc1C(=O)NC1CCN(c2ccnc(Nc3ccc(F)cc3)n2)C1` (stereo not drawn) [GSK1379717], the “%Inh” value is 99%.

As for `COc1ccc(Nc2nccc(N3CCC(NC(=O)C(C)c4ccc(Cl)cc4)C3)n2)cc1` (stereo not drawn) [GSK1379735], the “%Inh” value amounted to 100%.

`COc1nccc(-c2c(-c3ccc(F)cc3)ncn2CCCN2CCOCC2)n1` [SB-282852]: the “%Inh” value amounted to 31%.

`Cc1ccccc1Cn1ccn2c(=O)cc(N3CCOCC3)nc12` [GSK2269905]: the “%Inh” value was 12%.

Regarding `CS(=O)(=O)CCNCc1nc(-c2ccc3ncnc(Nc4ccc5c(cnn5Cc5ccccc5)c4)c3c2)cs1.Cl.Cl` [GW569716], the “%Inh” value is 0%.

For `O=C1NC(=O)C(c2ccc(Cl)cc2)=C1Nc1ccc(O)cc1` [SB-340867], the “%Inh” value is on record as 12%.

For `Cc1cccc2c(-c3ccncn3)c(-c3ccc(F)cc3)nn12` [GW515532], the “%Inh” value is 0%.

For the molecule `Cn1cncc1-c1cc2c(Nc3ccc(OCc4ccccc4)cc3)ncnc2cn1` [GW281179], the “%Inh” value came out at 100%.

As to `CCn1c(-c2ccccc2)nc2cnccc21` [SB-733416], the “%Inh” value came out at 0%.

With `Nc1ncnc2occ(-c3ccc4c(c3)CCN4C(=O)Cc3cc(F)ccc3F)c12` [GSK2645446], the “%Inh” value turned out to be 17%.

For `c1ccc(-c2ccnc3[nH]ccc23)cc1` [SB-693578], the “%Inh” value was determined as 2%.

Consider `O=C(Nc1n[nH]c2cc(-c3ccsc3)ccc12)C1CC1` [SB-732932], for which the “%Inh” value is on record as 10%.

Consider `COc1ccc(Nc2nccc(NCCNC(=O)Nc3cc(C)ccc3C)n2)cc1` [GSK1379899], for which the “%Inh” value was determined as 0%.

Consider `Cc1ccc(NC(=O)Nc2ccccc2F)cc1-c1ccc(C(=O)Nc2ccncc2)cc1` [GSK1398477], for which the “%Inh” value was 7%.

With `Cl.Cl.Cl.N#Cc1ccc(CCNc2nccc(-c3cccc(CN4CCNCC4)c3)n2)cc1` [GSK2137462], the “%Inh” value is 2%.

As for `O=C1NC(=O)C(c2ccc(Cl)cc2)=C1Nc1cccc(Cl)c1` [SB-317651], the “%Inh” value turned out to be 11%.

As for `Cc1ccccc1-c1cc(-c2c[nH]nc2-c2ccccn2)ccn1` [GW680061], the “%Inh” value was determined as 0%.

Take `Fc1ccc(-c2nc3n(c2-c2ccncc2)CCS3)cc1` [GI98581]: the “%Inh” value is recorded as 2%.

Regarding `CC(C)c1ccc(O)cc1Nc1ccnc2ccc(C(F)(F)F)cc12` [GW482059], the “%Inh” value amounted to 0%.

Take `CC(=O)c1cccc(NC(=O)NC2CCN(c3ccnc(Nc4ccc(F)cc4)n3)C2)c1` (stereo not drawn) [GSK1379710]: the “%Inh” value is 27%.

On to `Cc1nccc(-c2c(-c3ccc(F)cc3)ncn2CCCN2CCOCC2)n1.Cl` [SB-282975], for which the “%Inh” value came out at 34%.

Turning to `O=C(Nc1n[nH]c2nc(-c3ccco3)c(Br)cc12)C1CCN(Cc2ccccc2)C1.O=C(O)[C@H](O)[C@@H](O)C(=O)O` (stereo not drawn) [SB-742034], the “%Inh” value was 51%.

As to `O=c1cc(N2CCOCC2)nc2n(Cc3cccc(Cl)c3Cl)c3ccccc3n12` [GSK2299009], the “%Inh” value was 15%.

Take `Cn1cnc2c(N)ncnc21` [SKF-97623]: the “%Inh” value was determined as 91.1%.

Regarding `CNCc1ccc2nc(NC(=O)c3ccc(C(C)(C)C)cc3)cn2c1`, the “%Inh” value is 0%.

Consider `COc1ccc(CSc2nnc(-c3ccc4nccn4c3)o2)cc1C(F)(F)F`, for which the “%Inh” value was 21%.

With `O=C(Nc1n[nH]c2nc(-c3cccs3)c(Br)cc12)C1CCCC1` [SB-743341], the “%Inh” value was 10%.

As to `Nc1nccc(-c2c(-c3ccc(F)cc3)ncn2C2CCN(Cc3ccccc3)CC2)n1` [SB-219980], the “%Inh” value worked out at 0%.

Turning to `Cc1ccc(NC(=O)Nc2ccc(Cl)c(C(F)(F)F)c2)cc1-c1ccc(C(=O)Nc2ccncc2)cc1` [GSK1398470], the “%Inh” value is reported as 86%.

`COc1ccc(CSc2nnc(-c3ccc4c(c3)CCO4)o2)cc1`: the “%Inh” value stood at 0%.

On to `NS(=O)(=O)c1cccc(N/C=C2\C(=O)Nc3ccc(S(=O)(=O)Cc4c(Cl)cccc4Cl)cc32)c1` [GSK398099], for which the “%Inh” value is recorded as 100%.

As to `CNc1nc(-c2ccc3c(N)n[nH]c3c2)cc(N2C[C@@H](C(=O)NC3CCCCC3)OC[C@H]2C)n1` [GSK2375584], the “%Inh” value came out at 13%.

On to `CS(=O)(=O)Cc1ccc(Nc2nccc(-c3c(-c4cccc(NC(=O)C5CCCCC5)c4)nn4ncccc34)n2)cc1` [GSK350559], for which the “%Inh” value was determined as 0%.

Take `COC(=O)c1cccc(NC(=O)NC2CCN(c3ccnc(Nc4ccc(OC)cc4)n3)C2)c1` (stereo not drawn) [GSK1379746]: the “%Inh” value turned out to be 14%.
